{"source": "PubChem BioAssay (NCATS)", "note": "Results filed as inconclusive are left out. Activity calls are given as the source filed them. Calls follow the shape of the dose curve; as a rule, active = well fitted cell-killing curve with a large enough effect in the repeat runs; inconclusive = weak or mixed curves, or effect the other way; inactive = flat fitted curve, though single readings scatter. % is scaled to controls: 0 for no effect and ±100 for the full control effect."}
{"test": "qHTS assay for small molecule antagonists of the retinoid-related orphan receptor gamma (ROR-gamma) signaling pathway - cell viability counter screen (AID 720652);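 also: compound exposure lasted 16 hr before ATP read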", "settings": "RORgamma reporter cell line viability counter screen; series mostly up to 92.2 µM; activity change, negative = cytotoxicity: at the top concentration", "source_text": "National Center for Advancing Translational Sciences [NCATS]\nNIH Chemical Genomics Center [NCGC]\nNational Institutes of Environmental Health Sciences [NIEHS]\nNational Toxicology Program [NTP]\nNuclear steroid hormone receptors are involved in many biological processes including inflammatory responses, cell proliferation, and apoptosis. Environmental factors or compounds disrupting these nuclear receptor pathways and gene expression may promote susceptibility to immunotoxicants and autoimmune diseases. One important group of these expression factors are the retinoid-related orphan receptors. To assess compounds that may interfere with the retinoid-related orphan receptor gamma (ROR-gamma) transcription factor, a cell-based luciferase assay was used.\nThe CHO cell-based assay utilizes a TET-inducible ROR expression factor and ROR response element-LUC reporter gene. Reporter activity was induced using doxycycline and measured after 16hr incubation. Luminescence was read using Viewlux (PerkinElmer), where a decrease in reporter activity would show a decrease in luminescence. The cytotoxicity of the compounds against ROR response-Luc reporter gene cell line was quantified by measuring the intracellular ATP content.\n1,000 cells in 4 uL/well were dispensed into white wall/solid bottom 1536-well plates using a Multidrop Combi (Thermo Scientific) dispenser. Following incubation at 37 C and 5% CO2 for 5 hr, 23 nL compound or DMSO vehicle were transferred by a pin tool, then the plates were treated with 1 ul doxycycline to induce reporter gene activity. After 16 hr incubation at 37 C and 5% CO2, 5 uL/well of CellTiter-Glo reagent (Promega) was then added to each plate using a Flying Reagent Dispenser and incubated at room temperature for 30 min. The luminescence intensity was quantified on a ViewLux plate reader (PerkinElmer)."}
{"compound": "Oc1ccc(Cl)cc1Cc1cc(Cl)ccc1O", "activity change, negative = cytotoxicity": "-15.8% (inactive)"}
{"compound": "OC[C@H]1O[C@@H]2O[C@H]3[C@H](O)[C@@H](O)[C@@H](O[C@H]4[C@H](O)[C@@H](O)[C@@H](O[C@H]5[C@H](O)[C@@H](O)[C@@H](O[C@H]6[C@H](O)[C@@H](O)[C@@H](O[C@H]7[C@H](O)[C@@H](O)[C@@H](O[C@H]8[C@H](O)[C@@H](O)[C@@H](O[C@H]1[C@H](O)[C@H]2O)O[C@@H]8CO)O[C@@H]7CO)O[C@@H]6CO)O[C@@H]5CO)O[C@@H]4CO)O[C@@H]3CO", "activity change, negative = cytotoxicity": "1.43% (inactive)"}
{"compound": "NC(=O)c1ccccc1O", "activity change, negative = cytotoxicity": "-5.53% (inactive)"}
{"compound": "CCCCC(CC)COC(=O)c1ccc(N(C)C)cc1", "note": "(configuration not stated)", "activity change, negative = cytotoxicity": "-2.01% (inactive)"}
{"compound": "CCCN(CCC)S(=O)(=O)c1ccc(C(=O)O)cc1", "activity change, negative = cytotoxicity": "-0.491% (inactive)"}
{"compound": "COc1ccc(C(=O)c2ccccc2)c(O)c1", "activity change, negative = cytotoxicity": "8.57% (inactive)"}
{"compound": "CCOc1ccc(NC(C)=O)cc1", "activity change, negative = cytotoxicity": "4.23% (inactive)"}
{"compound": "O=C(O)c1ccc(S(=O)(=O)N(Cl)Cl)cc1", "activity change, negative = cytotoxicity": "2.66% (inactive)"}
{"compound": "C=C[C@H]1CN2CC[C@H]1C[C@@H]2[C@@H](O)c1ccnc2ccc(OC)cc12", "activity change, negative = cytotoxicity": "4.49% (inactive)"}
{"compound": "COc1cc([C@H]2Oc3cc([C@H]4Oc5cc(O)cc(O)c5C(=O)[C@@H]4O)ccc3O[C@@H]2CO)ccc1O", "activity change, negative = cytotoxicity": "6.86% (inactive)"}
{"compound": "CCOc1ccccc1C(N)=O", "activity change, negative = cytotoxicity": "3.85% (inactive)"}
{"compound": "C/C=C/c1ccc(O)c(OC)c1", "activity change, negative = cytotoxicity": "5.94% (inactive)"}
